Measured values as given in the supplement of paper PMC12636033.
± gives the standard deviation of the averaged measurements. Whole data set: some 33,000 sequences, median “E-score (rank enrichment, -0.5 to 0.5)” near -0.0068, cut for the highest 2% near 0.24. This excerpt belongs to a sample that is enriched for the highest values.

Test system: muMax20 (Max(13-93) K31hArg/K57hArg, M65Nle)
Test: PBM 8-mer E-score (E-score (rank enrichment, -0.5 to 0.5)); higher = stronger preferential binding
Method: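 Protein binding microarray (universal PBM chip covering all 10-mers in fixed probe flanks) with chemically synthesized human Max(13-93) bHLH-LZ analogs (not full-length Max) bearing noncanonical residues (hArg, Tha, Aib, Nle at 65) and aromatic Cys staples. Read-out per 8-mer (and its reverse complement): E-score (rank-based enrichment, -0.5 to 0.5) and Z-score of median probe intensity.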

Sequence | PBM 8-mer E-score
CTCACGGA | -0.205 ± 0.023
ACAAACCC | 0.11 ± 0.054
CAAAACCA | 0.0801 ± 0.046
ACACGAAC | 0.122 ± 0.011
AGAAACAA | 0.2614 ± 0.0014
ATATGGGG | 0.0664 ± 0.016
ATATATGC | 0.0936 ± 0.17
CGTTCGAA | -0.071 ± 0.086
AACGTGCG | 0.129 ± 0.053
ACCACATG | 0.319 ± 0.077
GCCTCGAC | -0.225 ± 0.022
GGGGCGAA | 0.0451 ± 0.035
GCCCTACA | -0.127 ± 0.021
ATAAAACA | 0.31 ± 0.025
ATGCGCAA | 0.0942 ± 0.019
GGCAGAAA | 0.135 ± 0.072
CCTAGTAC | 0.0875 ± 0.082
CACGGGCG | -0.217 ± 0.14
ATGTAGAG | 0.04 ± 0.13
CTTTAGGC | -0.158 ± 0.011
ATGATATA | 0.266 ± 0.048
CGATATAC | 0.0102 ± 0.0034
ACATCACT | 0.245 ± 0.095
ACATATCA | 0.262 ± 0.041

Sequence | PBM 8-mer E-score
CAATTCAA | 0.0283 ± 0.0014
ATGTCTAC | -0.0533 ± 0.013
AACCCATC | -0.108 ± 0.085
CATAGCAA | 0.209 ± 0.024
CGCGGGGA | -0.0158 ± 0.054
ACACTGCC | -0.0509 ± 0.054
CTACCAAC | 0.118 ± 0.079
ACTATTAC | 0.0842 ± 0.022
ATGTCCGC | -0.126 ± 0.088
TCAGTAAA | 0.013 ± 0.12
TACATAGA | 0.163 ± 0.051
CGATATTA | 0.267 ± 0.038
GTGTGATA | 0.154 ± 0.018
ACTGGCTA | -0.11 ± 0.0093
GATGTTGA | -0.00209 ± 0.012
AACCATTG | -0.0386 ± 0.14
AGCACCCG | -0.159 ± 0.024
CGCGGGTA | -0.0475 ± 0.074
ATCAGAGG | -0.121 ± 0.076
AACGGCTG | -0.184 ± 0.1
GATAGAGC | -0.15 ± 0.001
ACAACGAC | 0.0368 ± 0.017
ACCTAGAT | -0.0454 ± 0.032
GGGGCGAC | -0.0761 ± 0.044

Sequence | PBM 8-mer E-score
CATGCAAC | 0.327 ± 0.012
GATACGCC | -0.108 ± 0.043
AAAGTATT | 0.221 ± 0.0025
CAGACACG | -0.0512 ± 0.046
AAAAGTAA | 0.12 ± 0.033
GTTAACAA | 0.17 ± 0.0025
CAGTGCTA | -0.08 ± 0.053
GTATAATA | 0.247 ± 0.093
CTCTTGAC | -0.0583 ± 0.0029
AAGACACT | 0.186 ± 0.0044
CATTATTA | 0.242 ± 0.051
GATGTGAA | 0.105 ± 0.079
ATTAAAAC | 0.269 ± 0.022
CTAATATC | 0.214 ± 0.06
CATGCACG | 0.183 ± 0.026
AATGAATC | -0.0408 ± 0.034
AACAACAA | 0.243 ± 0.0063
GGAGAAGA | 0.084 ± 0.0044
GACAAAAA | 0.144 ± 0.007
ACGCGGGG | 0.0227 ± 0.021
GCACAACA | 0.238 ± 0.016
ATTGTTTA | 0.103 ± 0.011
GATAGTAC | 0.0698 ± 0.03
ACACATTC | -0.0504 ± 0.14

Sequence | PBM 8-mer E-score
ACGGTCCT | -0.272 ± 0.044
ATTAATTA | 0.258 ± 0.064
GCATATGC | 0.24 ± 0.032
CATCTATA | 0.278 ± 0.013
ATAAAAAA | 0.189 ± 0.02
GAAACACA | 0.0586 ± 0.066
AAAAAAAT | 0.168 ± 0.066
AACGTGAT | 0.272 ± 0.01
GCACGTTA | 0.0863 ± 0.14
GATTAAAC | 0.134 ± 0.071
TATTAGAA | 0.268 ± 0.0096
CCCTTTCG | -0.143 ± 0.066
AAAGAAAG | 0.084 ± 0.006
ATATATGG | 0.258 ± 0.028
TAACAATA | 0.257 ± 0.033
CCATAATA | 0.213 ± 0.05
AATATGTA | 0.124 ± 0.0062
AATTTATC | 0.205 ± 0.02
ACATGTAA | 0.249 ± 0.034
CGATATAG | 0.044 ± 0.12
CCGTTTCC | 0.0806 ± 0.018
ACGTGATA | 0.33 ± 0.082
ATGTAGAA | 0.264 ± 0.0091
GCATAATA | 0.239 ± 0.0054

Sequence | PBM 8-mer E-score
TAAAAATA | 0.131 ± 0.048
ATCTCAAG | -0.0469 ± 0.0077
CGCAACAA | 0.257 ± 0.049
AACCTTAT | 0.0715 ± 0.044
AAAATACA | 0.159 ± 0.058
AAGTAACA | 0.152 ± 0.018
CTGTGGTA | 0.0865 ± 0.061
GGATGGGA | 0.00739 ± 0.13
AGCGGCCA | -0.227 ± 0.059
GGGAACAA | 0.144 ± 0.0098
ACGAAAAA | 0.181 ± 0.01
AAAACAGC | 0.0469 ± 0.026
AACACGGT | -0.129 ± 0.055
ACGTGGAG | 0.245 ± 0.14
GAATCAGA | -0.0136 ± 0.14
CACATGCG | 0.172 ± 0.11
CAGTGGCC | -0.25 ± 0.067
GATCCGAA | -0.13 ± 0.057
ATAGCAAT | 0.1707 ± 0.0013
AATAAAGA | 0.18 ± 0.015
AAGATTCC | 0.00605 ± 0.027
TTATAAAA | 0.235 ± 0.043
CTTGTATA | 0.136 ± 0.16
CATGTGTA | 0.332 ± 0.054

Sequence | PBM 8-mer E-score
ACAGAGGG | -0.155 ± 0.0044
AACAAAAA | 0.14 ± 0.044
ATCTCCGG | -0.11 ± 0.16
AATATGTC | 0.0382 ± 0.013
CACGAGCA | -0.159 ± 0.013
CCAGTTTA | -0.0199 ± 0.068
AATGGTAA | 0.27 ± 0.071
CTCAGACA | 0.044 ± 0.035
GCACATGC | 0.166 ± 0.06
AATGTCTC | 0.00715 ± 0.052
AAGGAGAA | 0.172 ± 0.0052
CCCGTGAG | -0.289 ± 0.015
ACGTGGCG | 0.165 ± 0.085
CACAAATA | 0.185 ± 0.02
CACTGCAC | -0.0231 ± 0.055
CACATACC | -0.0465 ± 0.058
AGATGTGC | -0.0232 ± 0.13
CAACGGCC | -0.206 ± 0.059
AAAATGGG | -0.088 ± 0.024
AAATTTCG | 0.186 ± 0.12
CTCGGGTC | -0.292 ± 0.04
CTCAGGAG | -0.162 ± 0.071
ACACGTAG | 0.0342 ± 0.052
ATATTGAG | 0.0529 ± 0.069

Sequence | PBM 8-mer E-score
CTCCGAGC | -0.0246 ± 0.032
ACAATGCG | 0.0438 ± 0.031
AAAAACCG | 0.0778 ± 0.087
CTTATTTA | 0.0812 ± 0.083
ATCTGGAG | -0.0378 ± 0.089
AACACATG | 0.317 ± 0.053
ACTAACAA | 0.236 ± 0.048
ACATATAT | 0.323 ± 0.054
ACCTATAT | 0.265 ± 0.0044
GGAATGGA | -0.00962 ± 0.022
GATAAATA | 0.149 ± 0.036
CACCTAGC | 0.0921 ± 0.017
AACGTGCT | 0.0241 ± 0.0069
AACATGGA | 0.135 ± 0.0038
GCGTGGAC | 0.0607 ± 0.05
GTACTAAA | 0.108 ± 0.067
ACGGCCGG | -0.2416 ± 0.0019
AAATAAAT | 0.156 ± 0.054
CGCTCTCC | -0.192 ± 0.091
AAGACACA | 0.1216 ± 0.00079
ACACAAAC | 0.25 ± 0.056
GCCTCTCC | 0.0347 ± 0.12
